Measured values reported in PubChem BioAssay (NCI).
The panel holds about 83,000 compounds, 20% with a hit somewhere; the sample as a whole holds those more often.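 Cell lines were cultured in 96-well plates, exposed to a single compound concentration, and assessed for percent growth 48 hours later.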 Values without a mark were called inactive. Activity calls are given as the source filed them. How the source made its calls: active means growth percent below 10; inactive means the rest.

What was measured:
Assay in all cases: NCI-60 one-dose screen, 48 h (100 = growth as untreated, 0 = no growth, -100 = all killed)
Settings in all cases: 10 µM unless noted
SR leukemia = tested on: SR leukemia
RPMI-8226 leukemia = tested on: RPMI-8226 leukemia
OVCAR-8 ovarian = tested on: OVCAR-8 ovarian
OVCAR-5 ovarian = tested on: OVCAR-5 ovarian
OVCAR-4 ovarian = tested on: OVCAR-4 ovarian
SK-OV-3 ovarian = tested on: SK-OV-3 ovarian
IGROV1 ovarian = tested on: IGROV1 ovarian
OVCAR-3 ovarian = tested on: OVCAR-3 ovarian
HS 578T breast = tested on: HS 578T breast
NCI/ADR-RES ovarian = tested on: NCI/ADR-RES ovarian

Compound	growth (SR leukemia)	growth (RPMI-8226 leukemia)	growth (OVCAR-8 ovarian)	growth (OVCAR-5 ovarian)	growth (OVCAR-4 ovarian)	growth (SK-OV-3 ovarian)	growth (IGROV1 ovarian)	growth (OVCAR-3 ovarian)	growth (HS 578T breast)	growth (NCI/ADR-RES ovarian)
Cc1ccc2nc(-c3ccc(C(=O)N/N=C/c4ccc([N+](=O)[O-])cc4)cc3)[nH]c2c1	92%	95.6%	105%	96.5%	107%	109%	91.3%	115%	105%	106%
CCOC(=O)c1nnn(-c2no[n+]([O-])c2-c2ccc(OC)cc2)c1COc1cccc2cccnc12	6.52% (active)	4.48% (active)	0.67% (active)	48.6%	27%	12.4%	23.5%	16.8%	24.8%	9.15% (active)
O=S(=O)(NCCNc1nccc(-c2c(-c3ccc(F)c(O)c3)nc3sccn23)n1)c1ccc(Cl)cc1	9.79% (active)	-11.1% (active)	22.3%	93.1%	32.5%	39.3%	30.3%	45.4%	31.4%	28.5%
O=c1c2ccccc2n(C[C@H]2CO2)c2ccccc12	8.95% (active)	1.45% (active)	4.1% (active)	-12.7% (active)	7.68% (active)	-13.5% (active)	-52.3% (active)	-19.7% (active)	6.14% (active)	-14.3% (active)
C=C1C(=O)O[C@H]2[C@H]1CC/C(CNC(=O)Cc1c[nH]c3ccccc13)=C\CC[C@@]1(C)O[C@@H]21	-13.6% (active)	-0.862% (active)	9.54% (active)	46.2%	38.2%	106%	27.7%	-5.5% (active)	78.1%	89.9%
COc1cc(/C=C2\C(=O)N(CCCOc3cc(O)c4c(=O)cc(-c5ccccc5)oc4c3)c3ccccc32)cc(OC)c1O	31.9%	86.7%	84.7%	110%	83.6%	91.6%	77.2%	44.5%	70.4%	64%
COC(=O)c1nc(-c2ccccc2)oc1S(=O)(=O)N1CCCC(C)C1 (stereo not given)	0.921% (active)	51%	81.9%	87.4%	83.2%	110%	64%	48.9%	104%	100%
O=C(Oc1ccc2c(c1)sc1nc(-c3ccccc3)[nH]c(=O)c12)C(F)(F)F	18.9%	24.1%	40.8%	73.4%	51.4%	50.2%	32.9%	9.6% (active)	18.8%	7.5% (active)
COc1ccc(-c2cc(-c3cc(OC)ccc3OC)nc(SCC(C)=O)c2C#N)cc1	32.1%	33.2%	80.8%	84.1%	69.6%	59.9%	83.9%	66.4%	76.1%	52.1%
O=C(Nc1cc(Cl)ccc1O)c1ccccc1Nc1ccnc(C(F)(F)F)c1	-26.3% (active)	-21.5% (active)	10.6%	68.6%	19.8%	49.9%	1.77% (active)	-6.87% (active)	-2.86% (active)	-2.27% (active)
N[C@@H]1CCC[C@H]1NCCCCN1C(=O)c2cccc3cc([N+](=O)[O-])cc(c23)C1=O	4.54% (active)	41.4%	32.5%	72.5%	36.6%	34%	25.6%	45.6%	64.7%	73.4%
CNCC[C@H](Oc1cccc2ccccc12)c1cccs1	51.9%	94.7%	82.1%	117%	71.7%	109%	84.7%	86.9%	67.5%	83.4%
O=C(N/N=C/c1ccc(Cl)cc1)c1ccc(NC(=O)c2ccccn2)cc1	43.3%	62.1%	46.1%	67.6%	-77.6% (active)	53.9%	30.9%	0.827% (active)	53.9%	53.2%
C1CCC(N2CN3c4nonc4N4CN(C5CCCCC5)CN5c6nonc6N(C2)C3C45)CC1 (stereo not given)	83.8%	81.3%	95.5%	102%	88.9%	109%	104%	101%	86.6%	93.3%
O=C(OCc1ccc2c(Cl)cc(Cl)c(O)c2n1)N1CCN(C(=O)c2cc3ccccc3[nH]2)CC1	25.3%	40.6%	23.8%	41.3%	19.6%	31.2%	18.5%	30.6%	43.5%	7.03% (active)
Nc1ccc(Br)cc1C(F)(F)F	112%	115%	100%	94.9%	124%	103%	114%	120%	113%	106%
Cc1nn(-c2ccc([N+](=O)[O-])cc2)c2ncnc(N/N=C/c3ccccc3O)c12	4.55% (active)	1.23% (active)	14.5%	55.8%	16.5%	3.11% (active)	9.22% (active)	27.3%	44%	6.28% (active)
CCOC(=O)/C(=C(/C)NCC(C)C)c1cc(O)c(O)c2c(C)cc(=O)[nH]c12	18.4%	19.2%	23.8%	86.6%	25.8%	84.4%	61%	6.74% (active)	79.5%	17.2%
COC(=O)Cn1c2c(c3c(OC)cccc31)C(=O)c1ccccc1-2	84.8%	85.3%	107%	81.1%	101%	96.9%	110%	116%	97.2%	95.5%
CCCCCCCCn1ccc2cc(NC(=O)CN3CCN(c4cc(C)nc(Cl)n4)CC3)ccc21	73.3%	73.5%	94.9%	95.2%	75.2%	105%	72.5%	108%	94.2%	84.8%
C=C(C)[C@@H]1CC[C@]2(C(=O)N3CCNCC3)CC[C@]3(C)[C@H](CC[C@@H]4[C@@](C)(CCC(=O)N5CCNCC5)[C@H](C(=C)C)CC[C@]43C)[C@@H]12	-15.2% (active)	12.1%	47.8%	104%	81.9%	101%	101%	70.7%	92.4%	95.6%
CN(C)CCCC1(c2ccc(F)cc2)OCc2cc(-c3csc4ccccc34)ccc21 (stereo not given)	-8.7% (active)	-40.7% (active)	-23.2% (active)	37%	26.4%	81.9%	-31.1% (active)	-58.2% (active)	19.3%	37.9%
O=C(O)CCCCCCCCCCN1C(=O)/C(=C2/C(=O)N(CC(=O)O)c3ccc(Br)cc32)SC1=S	57.6%	79.3%	65.9%	106%	95%	96.6%	74.3%	87.9%	85%	96.7%
C=C1C(=O)O[C@H]2[C@H]1CC/C(COC(=O)C(=O)c1c[nH]c3ccc(Cl)cc13)=C\CC[C@@]1(C)O[C@@H]21	1.13% (active)	-39.1% (active)	-30.3% (active)	-36.6% (active)	-89.3% (active)	26.2%	-81% (active)	-95% (active)	-14.2% (active)	-20% (active)
C=C(C)[C@@H]1CC[C@]2(C(=O)N3CCN(C)CC3)CC[C@]3(C)[C@H](CC[C@@H]4[C@@](C)(CCC(=O)O)[C@H](C(=C)C)CC[C@]43C)[C@@H]12	56.9%	58.6%	88.9%	111%	97%	89.6%	104%	88.8%	86.7%	92.4%
C=CN(C(=O)N1CCN(c2cc3c(cc2F)c(=O)c(C(=O)O)cn3C2CC2)CC1)c1nc(-c2ccccc2)cs1	86.2%	93.4%	91.3%	102%	93.1%	87.8%	105%	108%	97.8%	103%
